GoLoco inh red: inhibitors of human Gai1-RGS12 GoLoco interaction (red fluorophore) | P63096 | Potency, µM (series often up to 61.6 µM), inactives show at the highest dose activity, negative = inhibition, most hits filed as inhibitors | AID 880 | actives 0.44% (n = 230,000) | Gai1:RGS12 GoLoco peptide FP, rhodamine, 10 min; active means well fitted inhibition curve with a large enough effect, not every such curve was filed as active; inactive means no such curve, though single readings can be large or run the other way; further: potency means the concentration at half of the fitted maximal effect; nearly all actives have a fitted effect of over 30% in size
NPSR antag: neuropeptide S receptor (human) antagonism, cAMP. Q6W5P4. CHO-NPSR cells, cAMP TR-FRET, antagonist mode. Potency, µM (top dose mostly 38.3 µM), inactives show top-dose activity change, negative = inhibition, actives largely listed as inhibitors. actives 1% (n = 220,000); active means well fitted curve in the direction sought with a large enough effect; inconclusive means small, poorly fitted or top-dose-only effect, or another doubt; inactive means no such curve, though single readings can be large; an effect the other way counts as inactive or inconclusive; further: potency means the concentration at half of the fitted maximal effect; nearly all actives have a fitted effect of over 50% in size
Target sequence (Q6W5P4 whole entry, looked up): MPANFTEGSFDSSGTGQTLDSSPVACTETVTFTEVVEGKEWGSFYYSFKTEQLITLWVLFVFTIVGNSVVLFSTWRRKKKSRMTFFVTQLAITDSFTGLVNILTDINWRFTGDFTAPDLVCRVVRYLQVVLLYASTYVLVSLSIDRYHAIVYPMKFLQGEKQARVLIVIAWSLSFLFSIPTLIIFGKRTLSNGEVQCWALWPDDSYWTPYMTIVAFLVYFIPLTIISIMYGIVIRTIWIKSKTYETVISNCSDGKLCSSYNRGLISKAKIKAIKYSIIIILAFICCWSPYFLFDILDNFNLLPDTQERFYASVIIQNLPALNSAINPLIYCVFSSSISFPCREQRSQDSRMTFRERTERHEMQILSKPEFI
JMJD2E inh: blocks human JMJD2E demethylase activity. actives 1.6% (n = 230,000). Potency, µM (series often up to 57.1 µM), for the others: top-dose activity change, negative = inhibition, actives largely listed as inhibitors. JMJD2E catalytic domain, FDH-coupled NADH fluorescence (FDH is formaldehyde dehydrogenase). B2RXH2;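 further: potency means the concentration at half of the fitted maximal effect; 0% = wells with enzyme and -100% = buffer wells without enzyme; nearly all actives have a fitted effect of over 50% in size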
Target sequence (B2RXH2 1-337 limits assumed): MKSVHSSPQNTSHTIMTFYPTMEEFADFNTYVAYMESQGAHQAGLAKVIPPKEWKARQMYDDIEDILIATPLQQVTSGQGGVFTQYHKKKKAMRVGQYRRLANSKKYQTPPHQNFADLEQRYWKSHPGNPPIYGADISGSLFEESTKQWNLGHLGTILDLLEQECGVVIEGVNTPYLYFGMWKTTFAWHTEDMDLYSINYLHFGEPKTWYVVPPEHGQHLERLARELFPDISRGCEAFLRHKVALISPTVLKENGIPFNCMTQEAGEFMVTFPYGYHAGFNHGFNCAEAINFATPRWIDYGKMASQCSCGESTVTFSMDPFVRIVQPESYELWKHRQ
FBPA coupling cs: coupling enzyme interference in Giardia aldolase counter-screen; activity change, negative = inhibition, % at 58.2 µM, hits read low; coupling enzyme system counterscreen, AmpLite Red fluorescence; actives 0.67% (n = 290,000); in the data active means activity change below about -30%
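Counterscreen of the coupled detection system alone, without aldolase: glyceraldehyde-3-phosphate coupling enzymes plus AmpLite Red readout. Compounds at 57.5 uM final, 10 min RT preincubation, 20 min RT reaction, fluorescence 525/598 nm.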
ALDH1A1 inh: inhibitors of human aldehyde dehydrogenase 1A1; actives 7.3% (n = 220,000); P00352; Purified ALDH1A1, NADH fluorescence, propionaldehyde substrate; Potency, µM (series often up to 75.3 µM), for inactives: at the highest dose activity, negative = inhibition, most hits filed as inhibitors;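 further: potency means the concentration at half of the fitted maximal effect; plate controls were no enzyme wells and a reference inhibitor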
Sfp inh: Sfp phosphopantetheinyl transferase inhibition | Q9F4F7 | Biochemical Sfp PPTase activity, qHTS | Potency, µM, without a hit: largest response in the series, negative = inhibition, usual class: inhibitors | actives 3.5% (n = 310,000) | AID 1490; active means well fitted curve in the direction sought with a large enough effect; inconclusive means small, poorly fitted or top-dose-only effect, or another doubt; inactive means no such curve, though single readings can be large; an effect the other way counts as inactive or inconclusive;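 further: the enzyme is Sfp with the accession as filed and its product quenches rhodamine fluorescence; potency means the concentration at half of the fitted maximal effect; 0% = enzyme reaction without inhibitor and -100% = no enzyme wells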
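Buffer: 50 mM Hepes-Na pH 7.6, 10 mM MgCl2, 0.01% Nonidet P-40, 0.01% BSA. Enzyme 15 nM, pre-exposed to compound 15 min; substrates then added and fluorescence change tracked over 30 min.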
* marks the source's active call; other numbers are inactive results; i = inactive; ? = inconclusive; · = no result given; ! = not active in a repeat; [ ] = another dose, or the depositor's remark. Most compounds without a hit are left out; they make up all but 8.5% or so of the library. Unless noted, the call rests on the fitted dose curve; in most records, active means well fitted inhibition curve with a large enough effect (not every such curve was filed as active); inconclusive means small, poorly fitted or top-dose-only effect, or another doubt; inactive means no such curve, though single readings can be large or run the other way. Unless noted, on the % scale 0 is the no-effect control and ±100 the full control effect.

SMILES	GoLoco inh red	NPSR antag	JMJD2E inh	FBPA coupling cs	ALDH1A1 inh	Sfp inh
CCn1ccc(C(=O)Nc2ncc(C)s2)n1	·	·	·	·	·	-3%
COc1ccc(OC)c(C(=O)N/N=C/c2ccccn2)c1	·	·	·	0	·	-9%
CC1=NN(c2ccc(C(=O)OC(C)C)cc2)C(=O)/C1=C\C=C\c1ccco1	22%	-22%[46.1 µM]	4%	-1	?	?
COc1ccc(S(=O)(=O)Nc2ccc(N3CCOCC3)cc2)cc1[N+](=O)[O-]	1%	3%	0%	-2	13µM*	-17%
CC(CC(=O)Nc1cc([N+](=O)[O-])ccc1Cl)c1ccccc1 (stereo not given)	3%	-8%[46.1 µM]	3%	-6	-6%	-1%
COc1ccc(C(=O)N/N=C\c2coc3ccc(Cl)cc3c2=O)cc1	·	·	·	2	·	4%
COCCn1c(=S)[nH]c2cc(C(=O)N3CC(C)CC(C)C3)ccc2c1=O (stereo not given)	·	·	·	1	·	-8%
Cc1ccc(Cl)cc1Nc1nc(-c2sc(NC(=O)c3ccccc3)nc2C)cs1	20%	-8%[46.1 µM]	?	0	20µM*	-21%
O=C(O)/C=C/c1cn(-c2ccccc2)nc1-c1cccc([N+](=O)[O-])c1	8%	?	-4%	-2	2%	11%
CCC(Sc1nc2c(c(=O)n1CC)SC(C)C2)C(=O)OC (stereo not given)	11%	-13%[46.1 µM]	-4%	4	?	10%
Nc1ccc(/C=C/c2ccc3ncccc3c2)cc1	-8%	-25%	-4%	-2	·	-3%
CCOc1ccc(NC(=O)c2ccc(NCC(=O)N3CCCCCC3)cc2)cc1	-3%	-15%	-6%	0	6.3µM*	14%
CCOC(=O)c1cc(C#N)c(SCC(=O)OC)[nH]c1=O	4%	?	?	12	·	50µM*
CCOc1ccc(NC(=S)NNC(=O)c2cc(Br)ccc2Cl)cc1	10%	2%	-10%	-1	13µM*	-11%
Cc1ccc(NC(=S)Nc2ccc3cn[nH]c3c2)c(C)c1	2%	8%	-25%	-4	?	2%
COC(=O)c1cc(CSc2nnc(-c3ccccc3)c(-c3ccccc3)n2)oc1C	18%	-19%[46.1 µM]	-9%	-2	16µM*	-10%
O=C(O)c1ccc2c(c1)C1C=CCC1C(c1ccncc1)N2 (stereo not given)	-14%	-8%	14µM*	-31*	·	?
O=C(CC1C(=O)NCCN1Cc1cccc(F)c1)NCCCCCN1CCOCC1 (stereo not given)	·	·	·	·	·	3%
O=c1cc(O)cc(/C=C/c2ccc(O)c(O)c2)o1	-5%	-26%[46.1 µM]	?	·	?	·
CCOC(=O)C1(Cc2ccccc2Cl)CCN(S(C)(=O)=O)CC1	2%	-5%	-7%	-4	10µM*	4%
CC(=O)c1sc(NC(=O)c2c(F)cccc2F)nc1C	7%	-3%[46.1 µM]	3%	5	-20%	2%
CC(C)Oc1ccc(C(=O)Nc2ncn[nH]2)cc1	·	·	·	2	·	9%
CCOC(=O)CNC(=S)n1ncnc1N	9%	11%	-4%	-1	?	?
O=C(Oc1ccc(N(Cc2cccs2)C2=NS(=O)(=O)c3ccccc32)cc1)c1ccccc1Cl	1%	-3%	24%	1	?	-1%
CCOC(=O)C1(CC2CCCCO2)CCN(S(=O)(=O)c2cccc(F)c2)CC1 (stereo not given)	1%	12%	-13%	-3	25µM*	2%
SMILES	GoLoco inh red	NPSR antag	JMJD2E inh	FBPA coupling cs	ALDH1A1 inh	Sfp inh
COc1ccccc1CNC(=O)C1CC(=O)N(c2ccc(C)c(C)c2)C1 (stereo not given)	0%	-9%[46.1 µM]	-4%	5	6.3µM*	-5%
c1cncc(C(c2nnnn2C2CCCCC2)N2CCCCC2)c1 (stereo not given)	5%	3%	-11%	1	?	8%
Cc1ccccc1Cn1c(O)c(N=NC(=S)Nc2ccccc2F)c2ccccc21	59%	-16%	7%	-1	32µM*	12%
O=C(Nc1ccccc1C(=O)O)c1ccc2ccccc2n1	43%	-24%[46.1 µM]	1%	-40*	?	?
Cc1cccnc1Nc1nc(-c2ccc(O)c(O)c2)cs1	30%	-22%[46.1 µM]	?	-20	-6%	50µM*
COc1ccc2sc(N3C(=O)C4CC=C(C)CC4C3=O)nc2c1 (stereo not given)	-2%	-12%[46.1 µM]	2%	-1	13µM*	10%
O=c1cc(CN2CCN(c3cccc(C(F)(F)F)c3)CC2)nc2sccn12	7%	20%	0%	3	·	6%
COc1ccc(-c2cnc(-c3cccnc3)o2)cc1	4%	·	?	-1	?	-6%
COC(=O)c1ccc(NC(=O)CCN2C(=O)C3C4CCC(C4)C3C2=O)cc1 (stereo not given)	·	·	·	1	·	9%
CCCCn1c(SCC(=O)c2ccc3c(c2)OCCO3)nnc1-c1ccco1	4%	-15%[46.1 µM]	0%	1	?	50µM*
CN=C(C)/C(C(=O)OC)=C(/O)c1c(F)cccc1F	-1%	-4%	7%	0	-6%	10%
CCN1C(C)=C(C)S/C1=C1\SC(=S)N(N)C1=O	16%	-19%	25%	-1	20µM*	20µM*
O=P(O)(O)CP(=O)(O)O	-4%	-7%[46.1 µM]	0.35µM*	3	4%	-5%
COC(=O)C1CSc2[nH]c(=O)sc2C1c1ccccc1 (stereo not given)	-10%	-5%[46.1 µM]	-3%	-4	32µM*	45µM*
CC1=C(C(N)=O)C(c2ccco2)C(C(N)=O)=C(C)N1	-7%	?	?	3	-17%	?
O=C(O)CC(NC(=O)Cc1ccccc1)c1cc([N+](=O)[O-])ccc1Cl (stereo not given)	-4%	16%	4%	4	-4%	7%
CC(C)COC(=O)c1ccc2c(c1O)C(=O)c1ccccc1C2=O	-5%	-15%[46.1 µM]	2%	-41*	?	-28%
CN(C(=O)c1sc2nc(N3CCOCC3)c3c(c2c1N)CCCC3)c1ccccc1	4%	-37%	?	1	i	?
Nc1nc(SC2c3cccc4cccc(c34)C2NS(=O)(=O)c2ccccc2)n[nH]1 (stereo not given)	-1%	0%	13%	2	14µM*	3%
COC(=O)C1=C(C)N(Cc2ccccc2)C(=NCC2CC2)N[C@H]1c1ccccc1	·	·	·	0	·	12%
COC(=O)CN1C(=O)[C@@H]2[C@H](C1=O)[C@@H]1CC(C(=O)OC)=C[C@@H](C(=O)OC)C3C1=C(C(=O)[C@@]3(C)NC(=O)c1ccccc1)[C@@H]2C (stereo not given in full)	·	·	·	5	·	-1%
CC1(C)CC(=O)c2sc(NC(=O)CN3CCCCC3)nc2C1	0%	7%[46.1 µM]	-7%	5	20µM*	-8%
CC(C)Cn1c(-c2ccco2)csc1=Nc1cccnc1	35%	-20%[46.1 µM]	-13%	-9	13µM*	?

Source: PubChem BioAssay
